# High-throughput results: PubChem BioAssay, Broad Institute
# GSIS activator – GLuc luminescence reporter in INS-1E cells, primary screen for activators of glucose-dependent secretion of insulin; INS-1E GLuc reporter insulin secretion, 2-3 h; activation, % at 16.6 µM; actives 0.61% (n = 370,000); AID 743287, 2014;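 active means lowest replicate activation of at least 40%, so every replicate reaches that level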;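 further: 0% = median of neutral control wells and 100% = median of IBMX positive control wells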
# CASP6 VEID inh – human caspase-6 inhibitors, primary screen, biochemical, VEID-R110 fluorescence, single point, set 2. purified caspase-6, Z-VEID-R110 cleavage fluorescence. inhibition, % at 12.5 µM. actives 0.53% (n = 350,000). AID 686996, 2013;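 active means mean inhibition across replicates at least about 35%, with every replicate also reaching that limit, limit read from the data; inconclusive means only one of the two criteria met; inactive means neither criterion met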;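 further: 0% = median of neutral control wells and 100% = no fluorescence left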
# Target sequence (P55212 24-179 limits assumed): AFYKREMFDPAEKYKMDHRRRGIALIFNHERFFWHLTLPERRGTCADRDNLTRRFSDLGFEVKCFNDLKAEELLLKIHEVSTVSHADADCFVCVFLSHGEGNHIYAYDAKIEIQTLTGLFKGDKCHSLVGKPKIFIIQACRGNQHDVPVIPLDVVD
# Target sequence (P55212 194-293 limits assumed): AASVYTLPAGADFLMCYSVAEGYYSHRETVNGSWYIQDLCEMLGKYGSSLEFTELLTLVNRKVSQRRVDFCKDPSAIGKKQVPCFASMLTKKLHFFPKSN
# SIRT5 block – SIRT5 desuccinylase inhibitors, primary screen, biochemical, fluorescence imaging, single point, set 5 | Purified SirT5, succinyl-peptide AMC, trypsin-coupled fluorescence | actives 1.1% (n = 330,000) | NAD-dependent protein deacylase sirtuin-5, mitochondrial (Homo sapiens), Q9NXA8 | inhibition, % at 15 µM; in the data active means inhibition above about 15%; inconclusive means no clear call, values can overlap the other calls
# ERAP1 inh – human ERAP1 aminopeptidase inhibitors, primary screen, biochemical, single point, plate reader; inhibition, % at 10.7 µM; recombinant ERAP1, Leu-AMC fluorescence, 60 min; Endoplasmic reticulum aminopeptidase 1 (Homo sapiens), Q9NZ08; actives 0.15% (n = 340,000); AID 652197, 2013;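 active means mean replicate inhibition of at least 30%, or all replicates individually reaching that 30% level; inactive means mean below 30% and not every replicate reaching it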;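 further: 0% = neutral control wells and 100% = L-leucinethiol positive control wells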
# FGF22 binding-1 – binders of human FGF22 protein, primary screen, FGF22 synaptogenesis inhibitor project, biophysical, thermal shift, single point; recombinant FGF22 thermal shift, SYPRO orange fluorescence; percent of sucrose octasulfate shift, DMSO zero; activity (Tm shift, normalised), % at 9.99 µM; actives 1.5% (n = 340,000);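 active means mean Tm shift, scaled 0 neutral to 100 positive control, at about 1.3% or above, every replicate too, limit read from the data; inconclusive means no clear call, values can overlap the other calls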
# Target sequence (Q9HCT0 whole entry, looked up): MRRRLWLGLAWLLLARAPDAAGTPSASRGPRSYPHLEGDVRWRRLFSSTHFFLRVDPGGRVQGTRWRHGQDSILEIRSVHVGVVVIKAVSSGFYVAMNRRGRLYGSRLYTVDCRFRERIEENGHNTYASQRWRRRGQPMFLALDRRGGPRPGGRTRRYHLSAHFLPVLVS
# FGF22 binding-2 – binders of human FGF22 protein, dose response, FGF22 synaptogenesis inhibitor project, biophysical, thermal shift, cherry-pick retest; shares compounds with FGF22 binding-1; recombinant FGF22 thermal shift, SYPRO orange fluorescence; thermal shift activity, °C (ΔTm) at 38 µM; AID 720646, 2013; actives 2% (n = 1,000);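 active means fitted rise in melting shift crosses a set limit at or below the top valid dose tested; inconclusive means flat fit at mid-level activity, or a poor quality fit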
# SYPRO no-protein – compound-only thermal shift signal without protein, dose response, artefact control for FGF22 binder project, biochemical, cherry-picked samples, RT-PCR instrument; actives 2% (n = 1,000); compound-only SYPRO orange thermal shift counter-screen, no protein; AC50, µM (top dose mostly 38 µM); AID 743019, 2013; shares compounds with FGF22 binding-1;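 active means rising signal whose fitted curve reaches the 0.54 level within the top valid dose, showing a melting point, actives reach about 13 µM in these data; inactive means the rest, including activity in the opposite direction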; further: value is where the raw curve crosses a fixed level and not half-maximal
# * = called active by the depositor; i = inactive; ? = inconclusive; / = not tested or not shown; [ ] = dose if it differs, or a comment. Rows were chosen to be rich in hits. Some 3.3% of all compounds tested hit in one or more screens of this group.
SMILES,GSIS activator,CASP6 VEID inh,SIRT5 block,ERAP1 inh,FGF22 binding-1,FGF22 binding-2,SYPRO no-protein
CNC(=O)C[C@@H]1CC[C@H]2[C@H](COc3ccc(NC(=O)C(C)C)cc3C(=O)N2C)O1,4,/,/,/,0,/,/
Cc1ccc(S(=O)(=O)N[C@@H]2C=C[C@H](CC(=O)NCc3ccc(Cl)c(Cl)c3)O[C@@H]2CO)cc1,3,0,-3,1,0,/,/
Cc1csc(=O)n1CCC(=O)OCc1nnc(-c2ccccc2)o1,19,-1,5,-3,0,/,/
O=C1COc2ccc(S(=O)(=O)N3CCCC3)cc2N1,11,1,-6,-4,1.5*,0.026,i
O=[N+]([O-])c1cccc(COc2ccccc2CN2CCOCC2)c1,-2,4,0,/,0,/,/
O=C(Cn1cc(COc2ccc(Br)cc2)nn1)c1ccc(O)cc1,-15,8,3,0,1.5*,0.019,i
COc1cc(CN2CC3(CCN(C(=O)Nc4c(C)noc4C)CC3)c3c([nH]c4cc(OC)ccc34)[C@H]2CO)cc(OC)c1,4,1,9,-4,-1,/,/
CN(C(=O)Cn1nnc2ccccc2c1=O)C1CCCCC1,-4,-3,2,-2,1.8*,0.092,i
C[C@H](CO)N1C[C@H](C)[C@H](CN(C)C(=O)Nc2ccc3c(c2)OCO3)Oc2cc(C3=CCCC3)ccc2S1(=O)=O,-5,2,3,-4,1.8*,-0.49,i
CN(C)CCCNC(=O)C[C@H]1CC[C@@H]2[C@@H](COc3ccc(NC(=O)c4ccc5c(c4)OCO5)cc3C(=O)N2C)O1,-2,-1,-6,-1,0,/,/
COc1ccc(-c2nc3ccc([N+](=O)[O-])cc3[nH]2)cc1,-12,-2,0,0,2.6*,0.11,i
CCC(=O)N(C)C[C@H]1Oc2cc(-c3ccccc3C)ccc2S(=O)(=O)N([C@@H](C)CO)C[C@H]1C,14,2,-6,-3,0,/,/
COc1ccc(CN(C)C[C@H]2Oc3ccc(NC(=O)C4CC4)cc3C(=O)N([C@H](C)CO)C[C@H]2C)cc1,16,-2,-1,0,0,/,/
CO[C@H]1CC[C@@H]2CCOc3ccc(C#N)cc3C(=O)N(C)C[C@@H](C)C(=O)N(C)C[C@H]1O2,-3,-7,-3,-4,0,/,/
C[C@@H]1CCCCO[C@H](CN(C)CC2CCCCC2)[C@H](C)CN([C@@H](C)CO)C(=O)c2cc(NC(=O)Nc3cccc4ccccc34)ccc2O1,-10,0,0,-3,0,/,/
CO[C@@H](CN(C)S(=O)(=O)c1ccc(Cl)cc1)[C@@H](C)CN([C@H](C)CO)S(=O)(=O)c1cccc(Cl)c1,-30,3,1,-5,1.4*,-0.21,i
CC(C)C#Cc1cnc2c(c1)C(=O)N([C@@H](C)CO)C[C@H](C)[C@@H](CN(C)C(=O)c1cnccn1)O2,15,2,-1,-6,1.5*,0.039[42 µM],i
CCc1ccc(-c2nc(CCl)cs2)cc1,-13,0,0,6,0,/,/
Cc1ccc(S(=O)(=O)N(C)c2ccc(OC(=O)COc3ccccc3)cc2)cc1,/,0,-3,-1,15*,0.1,i
C[C@@H]1CN([C@@H](C)CO)C(=O)c2cc(NS(=O)(=O)c3ccccc3)ccc2O[C@@H]1CN(C)Cc1ccc2c(c1)OCO2,7,0,-3,-3,0,/,/
